Usually inhibition stands for the relative decrease from the control value, in per cent.

Several values for one entry are separate records, joined by “and”; a condition that tells them apart may be missing. Equal entries are not always repeated. About 2,200 (0.69%) of roughly 320,000 compounds were called active. No stated cut-off is given here; in the data, active means inhibition above about 43%; inactive means the rest. Only a selection was taken, and actives are over-represented in it overall. Some structures have more than one record in an assay (separate samples or runs), and their calls can disagree.

The target of this assay is Prolyl endopeptidase-like (Homo sapiens) (UniProt Q4J6C6). Briefly: human PREPL activity-probe blockers – biochemical, fluorescence polarization, primary screen (AID 2751).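 Further: 0% = enzyme with DMSO and 100% = wells lacking enzyme.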 The following applies: recombinant PREPL, fluorescence polarization activity-based probe; at 5.96 µM; stronger effect = higher value. For orientation: In fluorescence polarisation assays a small probe gives low polarisation when free and higher when bound to something large.
Prolyl endopeptidase-like (Homo sapiens), sequence (Q4J6C6 whole entry, looked up): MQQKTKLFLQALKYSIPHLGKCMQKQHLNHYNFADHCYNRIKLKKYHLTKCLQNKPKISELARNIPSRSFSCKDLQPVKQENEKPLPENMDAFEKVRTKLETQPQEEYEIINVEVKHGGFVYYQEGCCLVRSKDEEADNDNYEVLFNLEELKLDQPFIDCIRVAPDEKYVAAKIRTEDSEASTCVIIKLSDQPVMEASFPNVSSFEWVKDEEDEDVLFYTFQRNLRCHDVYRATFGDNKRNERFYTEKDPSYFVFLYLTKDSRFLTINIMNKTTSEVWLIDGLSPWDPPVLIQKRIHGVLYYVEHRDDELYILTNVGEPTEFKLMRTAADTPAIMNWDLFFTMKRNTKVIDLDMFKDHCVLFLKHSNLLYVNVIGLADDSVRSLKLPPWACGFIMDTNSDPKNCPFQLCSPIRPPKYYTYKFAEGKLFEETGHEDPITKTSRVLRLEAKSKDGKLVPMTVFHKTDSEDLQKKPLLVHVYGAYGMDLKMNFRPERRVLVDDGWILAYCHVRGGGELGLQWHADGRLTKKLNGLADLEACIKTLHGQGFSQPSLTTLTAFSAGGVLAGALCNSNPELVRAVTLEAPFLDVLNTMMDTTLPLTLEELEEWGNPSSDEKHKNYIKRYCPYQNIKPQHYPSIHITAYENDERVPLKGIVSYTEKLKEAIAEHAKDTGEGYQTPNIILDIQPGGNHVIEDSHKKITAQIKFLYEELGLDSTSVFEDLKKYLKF
As to `Cc1cc(C(=O)NCCc2ccc(Cl)cc2)c(C)o1`, the inhibition is 6.11% (inactive).
In the case of `O=C(c1ccccc1Oc1ccccc1)N1CCN(c2ccc(F)cc2)CC1`, the inhibition is -29.3% (inactive).
The same measure for `CC(OC(=O)c1ccc(S(=O)(=O)N2CCOCC2)cc1)c1ccccc1` (stereo not drawn): -0.7% (inactive); for `COP1(=O)C[C@@H](O)[C@@H](O)[C@@H](COCc2ccccc2)O1` (stereo partly drawn): -5.04% (inactive).
With `CC(Oc1ccc(F)cc1)C(=O)Nc1ccccc1C(=O)NC1CC1` (stereo not drawn), the inhibition was -10.5% (inactive).
The same measure for `COC(=O)[C@H]1[C@H]2C[C@H]3c4[nH]c5ccccc5c4CCN3C[C@@H]2CC[C@@H]1O`: 16.7% (inactive) and 45.8% (active); for `O=C(CN1CCN(c2ccc(F)cc2)CC1)Nc1ccccc1`: 9.77% (inactive); for `CC(=O)c1cc(NC(=O)c2ccccc2)c(=O)oc1/C=C/N(C)C`: 0.73% (inactive).
`COC(CNC(=O)Cn1ncc2ccsc2c1=O)OC`: the inhibition is 6.98% (inactive).
On to `O=S(=O)(CCc1nc2ccccc2o1)c1ccc(Cl)cc1`, for which the inhibition is -9.37% (inactive).
On to `CC[C@H]1CN2CCc3cc(OC)c(OC)cc3[C@@H]2C[C@@H]1C[C@H]1NCCc2cc(OC)c(OC)cc21`, for which the inhibition is 17.4% (inactive).
Regarding `COC(=O)[C@]1(Cc2ccccc2)N[C@H](CN(C)S(=O)(=O)c2ccc(OC(F)(F)F)cc2)[C@@H]2C(=O)N(Cc3ccccc3)C(=O)[C@@H]21`, the inhibition was 8.99% (inactive).
Turning to `COc1ccc(NC(C)=O)cc1NC(=O)CN1CCN(C2c3ccccc3-c3ccccc32)CC1`, the inhibition is 43.8% (active).
On to `COC(=O)[C@]1(CC(C)C)N[C@H](c2ccc(SC3CCCCC3)cc2)[C@@H]2C(=O)N(C)C(=O)[C@@H]21`, for which the inhibition is 2.32% (inactive).
With `O=C(Nc1ccc([N+](=O)[O-])cc1)C1CC12CCC2` (stereo not drawn), the inhibition was 1.87% (inactive).
The same measure for `CCC(=C/c1sc2ccc3ccccc3c2[n+]1C)/C=C1\Sc2ccc3ccccc3c2N1C`: 90.7% (active); for `CCCNCc1cc(OCC)c(OCC(=O)Nc2ccccc2)cc1Br`: -9.46% (inactive); for `COc1ccccc1-c1n[nH]c2c1[C@H](C)CC[C@H]2C(C)C`: -22.4% (inactive).
Take `Cc1cccc(N2CCN(C(C)C(=O)N3CCc4ccccc43)CC2)c1C` (stereo not drawn): the inhibition is 18.7% (inactive).
The same measure for `CCN1C(=O)c2cccc3c(N)ccc1c23`: 45.6% (active); for `CN1C(=O)c2cccc3c(N)ccc(c23)C1=O`: 14.4% (inactive).
The same measure for `Cc1cccc2nc(CNc3ccc(F)cc3)cn12`: -2.47% (inactive); for `C=C(C)CNC(=S)N/N=C/c1ccccc1OCC(=O)O`: -3.72% (inactive).
